Reference: the supplement of paper PMC10849652
Of roughly 8,800 targets only a part is listed; those with a hit were picked by preference. About 0.5% of all pairs of compound and target were hits. A number with no mark means an inactive call.

Experiments:
Test in all cases: log2 fold change, soluble protein after heating vs DMSO (PISA); higher = thermal stabilisation; K562 lysate, 10 uM; active = over 0.2 and 3.5 SD of the protein, either way, in both replicates (recomputed)
lapatinib = compound: CS(=O)(=O)CCNCc1ccc(-c2ccc3ncnc(Nc4ccc(OCc5cccc(F)c5)c(Cl)c4)c3c2)o1 [lapatinib]
Summary of the method: (§1)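 Pellets of K562 cells were dounce-homogenised in PBS pH 7.4 with 1 mM MgCl2, and the crude extract was held at 1 mg/mL protein for a 30 min treatment with 10 μM compound. Aliquots were heated for 3 min over 48°C-58°C and pooled before NP-40 was added to 0.5% at 4°C. The supernatant from 21,000xg for 90 min was quantified by TMTpro 16plex LC-MS/MS with channel sums equalised. Values are reported from duplicates as log-two fold change in thermal stability relative to solvent controls.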

pictilisib = compound: CS(=O)(=O)N1CCN(Cc2cc3nc(-c4cccc5[nH]ncc45)nc(N4CCOCC4)c3s2)CC1 [pictilisib]
Summary of the method: as §1

crizotinib = compound: C[C@@H](Oc1cc(-c2cnn(C3CCNCC3)c2)cnc1N)c1c(Cl)ccc(F)c1Cl [crizotinib]
Summary of the method: as §1

[1] = compound: C[C@H](C1=CC=C(C=C1)C(=O)NC2=C3C=CNC3=NC=C2)N
Summary of the method: as §1

duvelisib = compound: C[C@H](Nc1ncnc2nc[nH]c12)c1cc2cccc(Cl)c2c(=O)n1-c1ccccc1 [duvelisib]
Summary of the method: as §1

gandotinib = compound: Cc1cc(Nc2cc(CN3CCOCC3)c3nc(C)c(Cc4ccc(Cl)cc4F)n3n2)n[nH]1 [gandotinib]
Summary of the method: as §1

tozasertib = compound: Cc1cc(Nc2cc(N3CCN(C)CC3)nc(Sc3ccc(NC(=O)C4CC4)cc3)n2)n[nH]1 [tozasertib]
Summary of the method: as §1

doramapimod = compound: Cc1ccc(-n2nc(C(C)(C)C)cc2NC(=O)Nc2ccc(OCCN3CCOCC3)c3ccccc23)cc1 [doramapimod]
Summary of the method: as §1

bafetinib = compound: Cc1ccc(NC(=O)c2ccc(CN3CC[C@H](N(C)C)C3)c(C(F)(F)F)c2)cc1Nc1nccc(-c2cncnc2)n1 [bafetinib]
Summary of the method: as §1

[2] = compound: Cc1cccc(CC(=O)N2CCc3c2ccc(-c2cn(C)c4ncnc(N)c24)c3F)n1
Summary of the method: as §1

nilotinib = compound: Cc1cn(-c2cc(NC(=O)c3ccc(C)c(Nc4nccc(-c5cccnc5)n4)c3)cc(C(F)(F)F)c2)cn1 [nilotinib]
Summary of the method: as §1

[3] = compound: Cc1nc(Nc2n[nH]c3c2CN(C(=O)N[C@H](CN(C)C)c2ccccc2)C3(C)C)c2sccc2n1
Summary of the method: as §1

dasatinib = compound: Cc1nc(Nc2ncc(C(=O)Nc3c(C)cccc3Cl)s2)cc(N2CCN(CCO)CC2)n1 [dasatinib]
Summary of the method: as §1

[4] = compound: Cc1ncc(-c2ccnc(Nc3ccc(S(C)(=O)=O)cc3)n2)n1C(C)C
Summary of the method: as §1

[5] = compound: Cn1cc(-c2ccc3c(c2)CCN3C(=O)Cc2cccc(C(F)(F)F)c2)c2c(N)ncnc21
Summary of the method: as §1

quisinostat = compound: Cn1cc(CNCC2CCN(c3ncc(C(=O)NO)cn3)CC2)c2ccccc21 [quisinostat]
Summary of the method: as §1

tipifarnib = compound: Cn1cncc1[C@@](N)(c1ccc(Cl)cc1)c1ccc2c(c1)c(-c1cccc(Cl)c1)cc(=O)n2C [tipifarnib]
Summary of the method: as §1

[6] = compound: NC(=O)Nc1cc(-c2cccc(F)c2)sc1C(=O)N[C@H]1CCCNC1
Summary of the method: as §1

[7] = compound: NC(=O)c1cnc(N[C@@H]2CCCC[C@@H]2N)nc1Nc1cccc(-n2nccn2)c1
Summary of the method: as §1

[8] = compound: NC1(c2ccc(-c3nc4ccn5c(=O)[nH]nc5c4cc3-c3ccccc3)cc2)CCC1
Summary of the method: as §1

UniProt Q9GZT9, sequence (Q9GZT9 whole entry, looked up): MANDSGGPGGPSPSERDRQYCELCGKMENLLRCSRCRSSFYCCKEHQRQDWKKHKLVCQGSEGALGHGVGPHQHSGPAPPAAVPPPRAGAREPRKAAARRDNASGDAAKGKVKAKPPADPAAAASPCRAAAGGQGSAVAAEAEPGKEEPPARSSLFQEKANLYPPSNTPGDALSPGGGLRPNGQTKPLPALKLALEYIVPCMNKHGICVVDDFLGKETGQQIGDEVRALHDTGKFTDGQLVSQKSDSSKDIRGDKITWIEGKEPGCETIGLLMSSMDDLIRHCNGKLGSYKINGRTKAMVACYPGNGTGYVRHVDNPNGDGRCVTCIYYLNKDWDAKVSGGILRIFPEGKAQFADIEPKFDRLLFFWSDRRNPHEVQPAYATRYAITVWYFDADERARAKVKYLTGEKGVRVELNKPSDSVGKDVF
UniProt Q9NX74, sequence (Q9NX74 whole entry, looked up): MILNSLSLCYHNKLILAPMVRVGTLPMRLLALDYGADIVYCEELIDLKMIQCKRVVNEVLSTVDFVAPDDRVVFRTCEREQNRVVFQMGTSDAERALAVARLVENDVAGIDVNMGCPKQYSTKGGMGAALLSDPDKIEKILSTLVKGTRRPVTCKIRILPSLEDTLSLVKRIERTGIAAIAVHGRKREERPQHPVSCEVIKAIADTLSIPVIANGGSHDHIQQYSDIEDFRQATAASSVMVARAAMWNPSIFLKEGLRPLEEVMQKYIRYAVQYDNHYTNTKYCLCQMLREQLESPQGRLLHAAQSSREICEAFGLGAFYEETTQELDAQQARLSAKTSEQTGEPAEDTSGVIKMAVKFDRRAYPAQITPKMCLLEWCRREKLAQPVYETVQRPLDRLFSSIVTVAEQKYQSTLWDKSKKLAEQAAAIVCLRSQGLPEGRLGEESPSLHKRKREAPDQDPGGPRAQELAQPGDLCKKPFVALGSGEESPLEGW
UniProt P11171, sequence (P11171 whole entry, looked up): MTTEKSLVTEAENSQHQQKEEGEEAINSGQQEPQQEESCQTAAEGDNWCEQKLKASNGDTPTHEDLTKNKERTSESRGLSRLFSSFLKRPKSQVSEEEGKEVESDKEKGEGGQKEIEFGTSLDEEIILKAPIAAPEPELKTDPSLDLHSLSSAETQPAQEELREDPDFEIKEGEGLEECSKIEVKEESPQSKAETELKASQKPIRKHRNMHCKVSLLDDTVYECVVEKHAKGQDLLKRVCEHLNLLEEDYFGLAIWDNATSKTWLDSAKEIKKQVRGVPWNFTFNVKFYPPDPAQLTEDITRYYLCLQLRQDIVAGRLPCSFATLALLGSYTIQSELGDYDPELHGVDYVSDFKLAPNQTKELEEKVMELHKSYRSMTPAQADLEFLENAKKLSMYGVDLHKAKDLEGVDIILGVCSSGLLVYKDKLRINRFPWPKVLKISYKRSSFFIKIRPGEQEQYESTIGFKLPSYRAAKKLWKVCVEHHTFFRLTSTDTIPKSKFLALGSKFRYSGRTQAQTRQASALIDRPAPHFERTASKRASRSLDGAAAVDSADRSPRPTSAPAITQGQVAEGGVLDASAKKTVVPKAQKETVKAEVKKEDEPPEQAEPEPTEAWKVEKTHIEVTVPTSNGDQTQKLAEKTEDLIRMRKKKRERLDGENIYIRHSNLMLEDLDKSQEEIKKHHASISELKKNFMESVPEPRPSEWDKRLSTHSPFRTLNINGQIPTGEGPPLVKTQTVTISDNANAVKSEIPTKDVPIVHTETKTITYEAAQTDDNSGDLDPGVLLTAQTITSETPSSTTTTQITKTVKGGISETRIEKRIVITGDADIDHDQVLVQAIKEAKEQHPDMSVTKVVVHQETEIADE
UniProt Q9BXW9, sequence (Q9BXW9 whole entry, looked up): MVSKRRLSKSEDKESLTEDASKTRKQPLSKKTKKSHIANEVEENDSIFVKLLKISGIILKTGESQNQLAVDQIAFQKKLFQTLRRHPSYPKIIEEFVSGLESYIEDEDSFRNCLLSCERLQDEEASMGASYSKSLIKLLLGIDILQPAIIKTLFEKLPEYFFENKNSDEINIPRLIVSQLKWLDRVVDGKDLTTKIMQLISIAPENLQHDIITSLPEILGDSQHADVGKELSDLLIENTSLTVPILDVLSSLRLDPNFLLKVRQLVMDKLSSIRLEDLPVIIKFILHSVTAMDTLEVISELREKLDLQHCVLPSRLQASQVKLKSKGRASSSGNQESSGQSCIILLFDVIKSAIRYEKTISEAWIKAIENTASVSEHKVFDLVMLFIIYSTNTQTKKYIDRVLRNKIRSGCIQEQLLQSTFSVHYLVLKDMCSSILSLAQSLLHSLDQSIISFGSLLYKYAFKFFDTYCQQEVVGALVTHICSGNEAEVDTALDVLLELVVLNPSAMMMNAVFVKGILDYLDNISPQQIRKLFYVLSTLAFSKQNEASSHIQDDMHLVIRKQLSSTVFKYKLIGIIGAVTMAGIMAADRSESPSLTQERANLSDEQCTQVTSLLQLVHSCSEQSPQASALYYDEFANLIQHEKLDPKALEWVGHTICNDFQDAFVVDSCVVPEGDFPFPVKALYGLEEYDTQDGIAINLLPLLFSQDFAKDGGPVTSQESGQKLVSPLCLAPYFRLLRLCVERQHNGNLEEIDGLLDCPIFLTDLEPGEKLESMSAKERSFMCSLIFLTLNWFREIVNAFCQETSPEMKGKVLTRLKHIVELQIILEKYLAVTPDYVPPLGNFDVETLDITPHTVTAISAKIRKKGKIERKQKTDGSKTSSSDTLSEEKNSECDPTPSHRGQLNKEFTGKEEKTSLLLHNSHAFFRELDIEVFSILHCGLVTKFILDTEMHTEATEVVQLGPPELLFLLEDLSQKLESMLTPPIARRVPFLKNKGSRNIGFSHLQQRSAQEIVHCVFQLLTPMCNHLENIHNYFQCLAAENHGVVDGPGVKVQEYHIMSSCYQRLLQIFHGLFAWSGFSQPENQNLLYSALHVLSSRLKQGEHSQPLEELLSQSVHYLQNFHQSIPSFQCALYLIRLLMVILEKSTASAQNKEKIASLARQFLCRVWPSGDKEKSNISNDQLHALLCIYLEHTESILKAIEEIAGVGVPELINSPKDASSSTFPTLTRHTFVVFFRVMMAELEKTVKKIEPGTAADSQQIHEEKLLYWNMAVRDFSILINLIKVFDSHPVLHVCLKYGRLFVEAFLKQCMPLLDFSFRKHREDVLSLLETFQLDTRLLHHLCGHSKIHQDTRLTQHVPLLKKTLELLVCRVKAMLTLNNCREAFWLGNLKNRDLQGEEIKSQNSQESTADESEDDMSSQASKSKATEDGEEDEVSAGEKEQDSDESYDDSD
UniProt Q96I24, sequence (Q96I24 whole entry, looked up): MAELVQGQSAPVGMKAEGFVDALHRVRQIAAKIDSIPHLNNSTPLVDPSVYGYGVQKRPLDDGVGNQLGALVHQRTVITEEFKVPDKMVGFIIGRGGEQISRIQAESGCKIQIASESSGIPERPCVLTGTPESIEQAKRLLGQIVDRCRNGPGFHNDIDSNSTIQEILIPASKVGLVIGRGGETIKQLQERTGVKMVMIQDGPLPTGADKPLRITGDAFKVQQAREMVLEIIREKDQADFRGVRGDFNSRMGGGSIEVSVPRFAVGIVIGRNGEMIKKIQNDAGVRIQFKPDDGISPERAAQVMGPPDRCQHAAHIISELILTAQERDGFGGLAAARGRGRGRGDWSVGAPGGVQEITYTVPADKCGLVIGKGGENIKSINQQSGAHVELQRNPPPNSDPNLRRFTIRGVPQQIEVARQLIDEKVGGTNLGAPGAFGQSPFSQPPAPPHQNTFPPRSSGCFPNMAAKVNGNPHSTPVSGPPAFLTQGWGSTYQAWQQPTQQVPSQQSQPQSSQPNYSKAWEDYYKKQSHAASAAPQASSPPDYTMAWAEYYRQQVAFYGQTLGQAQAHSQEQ
UniProt Q6P4F2, sequence (Q6P4F2 whole entry, looked up): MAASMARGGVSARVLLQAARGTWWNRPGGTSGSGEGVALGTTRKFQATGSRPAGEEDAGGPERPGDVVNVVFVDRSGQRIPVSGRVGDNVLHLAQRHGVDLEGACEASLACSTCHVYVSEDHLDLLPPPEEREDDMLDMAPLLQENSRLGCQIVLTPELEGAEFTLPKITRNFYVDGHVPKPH
UniProt Q14318, sequence (Q14318 whole entry, looked up): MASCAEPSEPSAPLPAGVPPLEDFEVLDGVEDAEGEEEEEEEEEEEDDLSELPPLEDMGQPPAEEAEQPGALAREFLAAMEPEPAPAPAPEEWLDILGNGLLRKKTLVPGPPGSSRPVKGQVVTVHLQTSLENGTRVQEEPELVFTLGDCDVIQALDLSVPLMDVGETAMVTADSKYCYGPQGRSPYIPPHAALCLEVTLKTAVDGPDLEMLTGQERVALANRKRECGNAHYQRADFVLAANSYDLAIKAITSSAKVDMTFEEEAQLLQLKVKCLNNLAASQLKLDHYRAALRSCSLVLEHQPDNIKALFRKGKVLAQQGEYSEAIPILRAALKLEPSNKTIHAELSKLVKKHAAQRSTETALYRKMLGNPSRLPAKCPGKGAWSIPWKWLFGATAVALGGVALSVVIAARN
UniProt P19525, sequence (P19525 whole entry, looked up): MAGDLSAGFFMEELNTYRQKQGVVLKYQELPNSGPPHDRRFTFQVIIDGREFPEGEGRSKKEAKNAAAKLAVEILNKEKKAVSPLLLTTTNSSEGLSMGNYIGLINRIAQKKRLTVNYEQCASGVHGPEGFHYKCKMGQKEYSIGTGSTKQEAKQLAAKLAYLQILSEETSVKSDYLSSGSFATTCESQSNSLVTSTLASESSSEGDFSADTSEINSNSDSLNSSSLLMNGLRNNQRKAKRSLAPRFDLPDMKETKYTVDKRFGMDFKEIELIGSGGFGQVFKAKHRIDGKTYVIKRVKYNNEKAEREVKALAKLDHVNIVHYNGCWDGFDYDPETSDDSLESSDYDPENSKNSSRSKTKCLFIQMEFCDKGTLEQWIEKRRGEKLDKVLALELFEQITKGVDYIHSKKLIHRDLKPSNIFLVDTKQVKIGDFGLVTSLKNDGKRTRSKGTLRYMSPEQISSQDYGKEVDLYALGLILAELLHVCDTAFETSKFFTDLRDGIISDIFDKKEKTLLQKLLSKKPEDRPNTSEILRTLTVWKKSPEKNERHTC

| Target | log2 fold change (lapatinib) | log2 fold change (pictilisib) | log2 fold change (crizotinib) | log2 fold change [1] | log2 fold change (duvelisib) | log2 fold change (gandotinib) | log2 fold change (tozasertib) | log2 fold change (doramapimod) | log2 fold change (bafetinib) | log2 fold change [2] | log2 fold change (nilotinib) | log2 fold change [3] | log2 fold change (dasatinib) | log2 fold change [4] | log2 fold change [5] | log2 fold change (quisinostat) | log2 fold change (tipifarnib) | log2 fold change [6] | log2 fold change [7] | log2 fold change [8] |
| --- | --- | --- | --- | --- | --- | --- | --- | --- | --- | --- | --- | --- | --- | --- | --- | --- | --- | --- | --- | --- |
| FAM114A2 (UniProt Q9NRY5) | 0.106 | -0.013 | 0.013 | -0.023 | 0.011 | 0.449 (active) | -0.108 | -0.011 | -0.121 | 0.196 | 0.152 | 0.053 | -0.028 | 0.031 | 0.002 | 0.02 | -0.231 | 0 | 0.009 | -0.071 |
| FDX2 (UniProt Q6P4F2) | 0.047 | -0.169 | 0.057 | -0.142 | 0.188 | 0.014 | -0.15 | 0.014 | 0 | 0.112 | 0.135 | -0.025 | 0.058 | -0.067 | -0.006 | -0.068 | 0.096 | 0.05 | -0.068 | 0.052 |
| DUS2 (UniProt Q9NX74) | -0.033 | 0.04 | 0.041 | -0.032 | 0.018 | -0.051 | 0.011 | -0.01 | -0.017 | -0.009 | 0.021 | -0.035 | 0.037 | 0.011 | -0.024 | 0.088 | -0.019 | 0 | 0.014 | -0.045 |
| GGT7 (UniProt Q9UJ14) | -0.024 | -0.007 | 0.01 | 0.068 | 0.011 | 0.033 | -0.03 | -0.054 | -0.09 | 0.042 | -0.061 | -0.023 | -0.083 | 0.014 | -0.012 | 0.092 | -0.008 | 0.071 | 0.007 | 0.02 |
| FOXJ3 (UniProt Q9UPW0) | 0.039 | -0.049 | -0.053 | 0.101 | 0.035 | -0.042 | 0.021 | 0 | -0.139 | -0.003 | 0.156 | -0.053 | -0.013 | -0.008 | -0.063 | -0.055 | -0.017 | 0.042 | 0.017 | -0.115 |
| EP400 isoform 5 (UniProt Q96L91) | 0.052 | -0.068 | -0.04 | -0.018 | -0.036 | -0.012 | -0.041 | 0.02 | -0.053 | -0.011 | -0.05 | -0.04 | 0.001 | -0.025 | -0.005 | -0.014 | 0.04 | 0.012 | 0.019 | -0.003 |
| EIF2AK2 (UniProt P19525) | -0.003 | 0.03 | 0.12 | -0.061 | -0.036 | -0.022 | -0.009 | 0.011 | -0.036 | 0.022 | -0.014 | 0.043 | 0.122 | 0.01 | 0.056 | -0.087 | -0.032 | 0.045 | -0.013 | -0.054 |
| ESPL1 (UniProt Q14674) | 0.053 | 0.07 | -0.015 | 0.027 | -0.011 | 0.026 | 0.024 | -0.044 | -0.077 | 0.057 | -0.013 | 0.006 | 0.044 | 0.054 | 0.02 | 0.066 | -0.024 | 0.021 | -0.014 | -0.055 |
| FANCD2 isoform 1 (UniProt Q9BXW9) | -0.092 | -0.037 | -0.221 | -0.086 | -0.032 | 0.132 | -0.069 | -0.023 | -0.079 | 0.279 (active) | 0.015 | -0.002 | -0.066 | 0.048 | 0 | -0.238 (active) | -0.037 | 0.018 | 0.033 | -0.124 |
| GABPB1 (UniProt Q06547) | -0.042 | -0.052 | 0.021 | 0.192 | 0.018 | -0.194 | -0.004 | 0.026 | -0.071 | -0.082 | -0.008 | 0.012 | -0.051 | -0.023 | 0.05 | -0.036 | 0.007 | 0.031 | 0.05 | 0.033 |
| FKBP8 isoform 2 (UniProt Q14318) | -0.041 | -0.036 | -0.12 | -0.035 | 0.044 | -0.021 | -0.024 | 0.064 | -0.07 | 0.013 | -0.019 | -0.055 | -0.056 | 0.014 | 0.011 | -0.21 | -0.005 | 0.067 | 0.02 | 0.005 |
| FUBP3 (UniProt Q96I24) | 0.02 | -0.109 | 0.005 | 0.036 | -0.022 | 0.019 | 0.033 | -0.034 | -0.055 | -0.05 | -0.201 | -0.016 | -0.094 | 0.012 | 0.01 | -0.029 | -0.009 | 0.043 | -0.005 | 0.032 |
| EPB41 (UniProt P11171) | -0.009 | -0.015 | -0.007 | 0.04 | -0.016 | -0.105 | 0.035 | 0.01 | -0.013 | -0.088 | -0.01 | 0.024 | 0 | -0.007 | 0.031 | 0.039 | 0.011 | 0.003 | 0.012 | 0.003 |
| ESYT2 (UniProt H7BXI1) | -0.008 | 0.01 | -0.039 | 0.089 | 0.018 | -0.073 | 0.063 | 0.018 | -0.115 | 0.002 | 0.016 | -0.017 | -0.01 | 0.037 | 0.02 | 0.027 | 0.009 | -0.015 | -0.031 | -0.051 |
| EGLN1 (UniProt Q9GZT9) | -0.075 | 0.031 | -0.018 | 0.037 | 0.199 | -0.036 | 0.034 | 0.006 | 0.001 | -0.055 | 0.006 | 0.007 | -0.045 | -0.066 | 0.03 | -0.048 | -0.05 | 0.044 | 0.039 | 0.006 |
| ECH1 (UniProt Q13011) | -0.035 | -0.008 | -0.03 | -0.089 | 0.016 | 0.005 | 0.178 | -0.008 | 0.091 | 0.028 | -0.008 | -0.019 | 0.195 | -0.003 | 0.02 | -0.008 | 0.022 | 0.001 | -0.022 | 0.193 |
